Laboratory results as given in PubChem BioAssay (NCI).
Values joined by “and” are separate entries in the source; they are usually repeats but may differ in a detail not shown here. Equal values may be shown once. Compounds without any hit were thinned out: in the full panel of roughly 79,000, 15% have a hit. Values without a mark were called inactive. Active and inactive are the calls of the source. Cut-off read from the data, not from the text of the source: active = growth inhibition above about 70%; inactive = the rest.

Key:
[1] = NCI Yeast Anticancer Drug Screen. Data for the mec2-1 strain (AID 157); details: S. cerevisiae mec2-1 strain, hits give high values
Procedure, shortened: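 Cells of the genetically defined mec2-1 yeast strain are incubated with test compound. Inhibition of growth is calculated against vehicle-treated controls.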

[2] = NCI Yeast Anticancer Drug Screen. Data for the rad14 strain (AID 159);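 note: 0% = growth of vehicle-treated control cultures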; details: S. cerevisiae rad14 strain growth inhibition, hits give high values
Procedure, shortened: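 Inhibition of growth is reported for a repair-deficient yeast mutant following compound treatment, calculated relative to cultures that received vehicle.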

[3] = NCI Yeast Anticancer Drug Screen. Data for the sgs1 mgt1 strain (AID 161);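 note: 0% = growth of cultures given vehicle only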; details: S. cerevisiae sgs1 mgt1 strain, hits give high values
Procedure, shortened: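 Genetically altered yeast, compound exposure, growth inhibition relative to vehicle.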

[4] = NCI Yeast Anticancer Drug Screen. Data for the CLN2oe strain (AID 163);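 note: 0% = growth of vehicle-only control cultures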; details: S. cerevisiae CLN2oe strain, hits give high values
Procedure, shortened: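 Strain altered in cell-cycle control, incubated with compound; growth compared to solvent-treated controls.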

[5] = NCI Yeast Anticancer Drug Screen. Data for the bub3 strain (AID 167); details: S. cerevisiae bub3 mutant strain, hits give high values
Procedure, shortened: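 Mutant yeast screening strain plus compound; vehicle-treated cultures serve as the 0% inhibition reference.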

[6] = NCI Yeast Anticancer Drug Screen. Data for the wt2 strain (AID 169); details: S. cerevisiae wt2 strain growth inhibition, hits give high values
Procedure, shortened: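 Steps: yeast strain treated with compound; growth recorded; inhibition calculated relative to cultures given vehicle alone.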

[7] = NCI Yeast Anticancer Drug Screen. Data for the mlh1 strain (AID 171);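 note: 0% = growth of vehicle-treated control cultures of the same strain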; details: S. cerevisiae mlh1 strain growth inhibition, hits give high values
Procedure, shortened: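 Yeast screen: mutant strain plus compound, growth scored against vehicle control wells.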

[8] = NCI Yeast Anticancer Drug Screen. Data for the sgs1 strain (AID 173);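 note: 0% = growth of vehicle-only control cultures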; details: S. cerevisiae sgs1 mutant, hits give high values
Procedure, shortened: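 Inhibition of yeast growth served as the measure. The mutant strain was treated with each compound, and growth was normalised to cultures receiving vehicle alone.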

[9] = NCI Yeast Anticancer Drug Screen. Data for the mlh1 rad18 strain (AID 175); details: S. cerevisiae mlh1 rad18 strain growth inhibition, hits give high values
Procedure, shortened: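 Compound-treated yeast growth, normalised to vehicle controls. Strain bears defined DNA repair mutations.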

[10] = NCI Yeast Anticancer Drug Screen. Data for the rad18 strain (AID 177); details: S. cerevisiae rad18 mutant growth inhibition, hits give high values
Procedure, shortened: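 Inhibition values reflect reduced yeast growth compared with vehicle-treated controls, using a strain engineered with a DNA damage repair defect.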

[11] = NCI Yeast Anticancer Drug Screen. Data for the rad52 strain (AID 147);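 note: 0% = growth of vehicle-treated control cultures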; details: S. cerevisiae rad52 mutant growth inhibition, hits give high values
Procedure, shortened: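 Genetically altered yeast (DNA damage repair defect) treated with compound; inhibition calculated relative to vehicle.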

[12] = NCI Yeast Anticancer Drug Screen. Data for the wt1 strain (AID 149);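 note: 0% = growth of vehicle-treated wt1 cultures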; details: S. cerevisiae wt1 strain (SPY 50644) growth inhibition, hits give high values
Procedure, shortened: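 Each compound is tested on wt1 yeast and the loss of growth versus vehicle gives the inhibition value.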

[13] = NCI Yeast Anticancer Drug Screen. Data for the rad50EPP+ strain (AID 151);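 note: 0% = growth of vehicle-treated control cultures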; details: S. cerevisiae rad50 mutant strain, hits give high values
Procedure, shortened: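 Strain rad50EPP+; compound exposure; % growth inhibition vs vehicle.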

[14] = NCI Yeast Anticancer Drug Screen. Data for the rad50 strain (AID 155);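 note: 0% = growth of vehicle-only cultures of the same strain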; details: S. cerevisiae rad50 strain growth inhibition, hits give high values
Procedure, shortened: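 Vehicle-treated cultures provide the reference for the growth inhibition reported for compound-exposed, repair-deficient yeast.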

[15] = at 5.0 µM (retest, dose inferred, filed as 0.5)
[16] = at 50.0 µM (retest, dose inferred, filed as 5.0)

O=Nn1c2ccccc2c2ccccc21
growth inhibition ([1]; at 100.0 µM): 65% | growth inhibition ([2]; at 1.2 µM): 10% | growth inhibition ([2]; at 3.7 µM): 6% | growth inhibition ([2]; at 11.0 µM): 11% | growth inhibition ([2]; at 33.0 µM): 49% | growth inhibition ([2]; at 100.0 µM): 92% (active) | growth inhibition [3, 15]: 2% | growth inhibition [3, 16]: -10% | growth inhibition ([3]; at 50.0 µM): 5.25% and 16.6% | growth inhibition ([4]; at 1.2 µM): 11% | growth inhibition ([4]; at 3.7 µM): 4% | growth inhibition ([4]; at 11.0 µM): 11% | growth inhibition ([4]; at 33.0 µM): 2% | growth inhibition ([4]; at 100.0 µM): 65% | growth inhibition ([5]; at 1.2 µM): -7% | growth inhibition ([5]; at 3.7 µM): -9% | growth inhibition [5, 15]: -28% | growth inhibition ([5]; at 11.0 µM): -14% | growth inhibition ([5]; at 33.0 µM): -3% | growth inhibition [5, 16]: 95% (active) | growth inhibition ([5]; at 50.0 µM): 1.5% and 66% | growth inhibition ([5]; at 100.0 µM): 59% | growth inhibition ([6]; at 1.2 µM): -46% | growth inhibition ([6]; at 3.7 µM): -34% | growth inhibition ([6]; at 11.0 µM): -28% | growth inhibition ([6]; at 33.0 µM): -15% | growth inhibition ([6]; at 100.0 µM): 62% | growth inhibition ([7]; at 1.2 µM): 27% | growth inhibition ([7]; at 3.7 µM): 27% | growth inhibition ([7]; at 11.0 µM): 19% | growth inhibition ([7]; at 33.0 µM): 56% | growth inhibition ([7]; at 100.0 µM): 93% (active) | growth inhibition ([8]; at 1.2 µM): -3% | growth inhibition ([8]; at 3.7 µM): 5% | growth inhibition ([8]; at 11.0 µM): 10% | growth inhibition ([8]; at 33.0 µM): 7% | growth inhibition ([8]; at 100.0 µM): 66% | growth inhibition [9, 15]: -16% | growth inhibition [9, 16]: 16% | growth inhibition ([9]; at 50.0 µM): 21.5% and 15.5% | growth inhibition ([10]; at 1.2 µM): 9% | growth inhibition ([10]; at 3.7 µM): 7% | growth inhibition ([10]; at 11.0 µM): -9% | growth inhibition ([10]; at 33.0 µM): 24% | growth inhibition ([10]; at 100.0 µM): 86% (active)

c1ccc2c(c1)ccc1c3ccncc3ccc21
growth inhibition ([11]; at 1.2 µM): 15% | growth inhibition ([11]; at 3.7 µM): 80% (active) | growth inhibition ([11]; at 11.0 µM): 99% (active) | growth inhibition ([11]; at 33.0 µM): 99% (active) | growth inhibition ([11]; at 100.0 µM): 95% (active) | growth inhibition ([12]; at 1.2 µM): -6% | growth inhibition ([12]; at 3.7 µM): -3% | growth inhibition ([12]; at 11.0 µM): 47% | growth inhibition ([12]; at 33.0 µM): 99% (active) | growth inhibition ([12]; at 100.0 µM): 97% (active) | growth inhibition ([13]; at 1.2 µM): 35% | growth inhibition ([13]; at 3.7 µM): 86% (active) | growth inhibition ([13]; at 11.0 µM): 98% (active) | growth inhibition ([13]; at 33.0 µM): 98% (active) | growth inhibition ([13]; at 100.0 µM): 92% (active) | growth inhibition ([14]; at 1.2 µM): 12% | growth inhibition ([14]; at 3.7 µM): 74% (active) | growth inhibition [14, 15]: 90% (active) | growth inhibition ([14]; at 11.0 µM): 98% (active) | growth inhibition ([14]; at 33.0 µM): 99% (active) | growth inhibition [14, 16]: 94% (active) | growth inhibition ([14]; at 50.0 µM): 97.8% (active) | growth inhibition ([14]; at 100.0 µM): 93% (active) | growth inhibition ([1]; at 1.2 µM): 3% | growth inhibition ([1]; at 3.7 µM): 4% | growth inhibition [1, 15]: -15% | growth inhibition ([1]; at 11.0 µM): 85% (active) | growth inhibition ([1]; at 33.0 µM): 99% (active) | growth inhibition [1, 16]: 95% (active) | growth inhibition ([1]; at 50.0 µM): 98.2% (active) | growth inhibition ([1]; at 100.0 µM): 98% (active) | growth inhibition ([2]; at 1.2 µM): 9% | growth inhibition ([2]; at 3.7 µM): 15% | growth inhibition ([2]; at 11.0 µM): 90% (active) | growth inhibition ([2]; at 33.0 µM): 99% (active) | growth inhibition ([2]; at 100.0 µM): 96% (active) | growth inhibition [3, 15]: -15% | growth inhibition [3, 16]: 97% (active) | growth inhibition ([3]; at 50.0 µM): 98% (active) | growth inhibition ([4]; at 1.2 µM): 0% | growth inhibition ([4]; at 3.7 µM): 13% | growth inhibition ([4]; at 11.0 µM): 93% (active) | growth inhibition ([4]; at 33.0 µM): 99% (active) | growth inhibition ([4]; at 100.0 µM): 96% (active) | growth inhibition ([5]; at 1.2 µM): 8% | growth inhibition ([5]; at 3.7 µM): 35% | growth inhibition [5, 15]: 16% | growth inhibition ([5]; at 11.0 µM): 93% (active) | growth inhibition ([5]; at 33.0 µM): 99% (active) | growth inhibition [5, 16]: 96% (active) | growth inhibition ([5]; at 50.0 µM): 97.1% (active) | growth inhibition ([5]; at 100.0 µM): 98% (active) | growth inhibition ([6]; at 1.2 µM): -3% | growth inhibition ([6]; at 3.7 µM): 0% | growth inhibition ([6]; at 11.0 µM): 80% (active) | growth inhibition ([6]; at 33.0 µM): 99% (active) | growth inhibition ([6]; at 100.0 µM): 96% (active) | growth inhibition ([7]; at 1.2 µM): 4% | growth inhibition ([7]; at 3.7 µM): 2% | growth inhibition ([7]; at 11.0 µM): 83% (active) | growth inhibition ([7]; at 33.0 µM): 99% (active) | growth inhibition ([7]; at 100.0 µM): 96% (active) | growth inhibition ([8]; at 1.2 µM): -3% | growth inhibition ([8]; at 3.7 µM): 12% | growth inhibition ([8]; at 11.0 µM): 96% (active) | growth inhibition ([8]; at 33.0 µM): 99% (active) | growth inhibition ([8]; at 100.0 µM): 94% (active) | growth inhibition [9, 15]: -4% | growth inhibition [9, 16]: 94% (active) | growth inhibition ([9]; at 50.0 µM): 97.5% (active) | growth inhibition ([10]; at 1.2 µM): -2% | growth inhibition ([10]; at 3.7 µM): 18% | growth inhibition ([10]; at 11.0 µM): 96% (active) | growth inhibition ([10]; at 33.0 µM): 99% (active) | growth inhibition ([10]; at 100.0 µM): 94% (active)
